Experiment [1] is described as follows: Cytotoxicity counterscreen for NFkB agonists and antagonists (AID 624476).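 Note: cells exposed to compound for 48 hours.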 Note: potency is the fitted concentration of half-maximal effect.
A short description of experiment [2]: qHTS Assay for Identification of Small Molecule Agonists for NFkB Signaling Pathway. (AID 624478).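 Note: compounds tested together with TNF alpha at its EC50 of 10 pM; 0% is about no effect.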 In outline:
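ME-180 cervical carcinoma, stable NFkB-RE beta-lactamase reporter; 1000 cells/well, overnight attachment; cpd + TNF alpha 10 pM final, 5 h 37 C; LiveBLAzer 2 h RT; FRET 460/530 nm, ex 405 nm.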

Experiment [3] in a line: qHTS Assay for Identification of Small Molecule Antagonists for NFkB Signaling Pathway. (AID 624479; calls by dose curve;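 note: pathway stimulated with TNF alpha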; note: potency is the fitted concentration of half-maximal effect). In general terms: qHTS replaces the single test concentration by a dilution series.
Experiment [4] can be described thus: Cell Proliferation Assay against the TMD8 Cell Line (AID 651645).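 Note: cells exposed to compound for 48 h before reading.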 As to conditions: TMD8 DLBCL cell line proliferation/viability; at 46.1 µM (top of the series) unless noted. The essentials: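 500 TMD8 cells/well, RPMI + Glutamax, no phenol red, 5% FBS; cpd added immediately; 48 h, 37C, 5% CO2; CellTiter-Glo, luminescence. Controls: DMSO = 100%, bortezomib 9.2 uM final = 0%.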

Experiment [5] in a line: Cell Proliferation Assay against the HBL1 Cell Line (AID 651646).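 Note: cells exposed to compound for 48 h before reading.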 The following applies: HBL1 DLBCL cells; at 46.1 µM (top of the series) unless noted. The essentials: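 HBL1 ABC DLBCL cells, 500/well in RPMI with 5% FBS, treated for 48 h at 37C. Viability read by CellTiter-Glo luminescence, normalized to DMSO as 100% and 9.2 uM bortezomib as 0%.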
The nature of experiment [6]: Cell Proliferation Assay against the TMD8 Cell Line (Caspase readout at 16 hrs) (AID 651712). Note: potency is the fitted concentration of half-maximal effect. The essentials: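 TMD8 cells in RPMI with 5% FBS were treated with compound for 16 h at 37 C, then caspase 3/7 activation was read by Caspase-Glo luminescence. Percent activity was scaled to DMSO (0%) and 9.2 uM bortezomib final (100%).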
Experiment [7] can be described thus: Cell Proliferation Assay against the TMD8 Cell Line (Caspase readout at 8 hrs) (AID 651713).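 Note: 0% = DMSO and 100% = 9.2 µM bortezomib caspase signal.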 In outline:
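Seed log-phase TMD8 cells, add compound by pin tool, incubate 8 h at 37C under 5% CO2, equilibrate to room temperature, add Caspase-Glo, wait 15 min, read luminescence; percent activity uses DMSO and 9.2 uM bortezomib controls.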

Experiment [8] deals with Glutaminase kidney isoform, mitochondrial (Homo sapiens) (UniProt O94925). Description: qHTS for Inhibitors of Glutaminase (GLS): LOPAC Validation (AID 624146).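 Note: glutamate product detected by oxidase and peroxidase coupled Amplex red fluorescence gain; % is set by controls: 0 for no effect and ±100 for the full control effect; nearly all actives have a fitted effect of over 60% in size.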 In outline:
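Coupled fluorescence readout: glutamate oxidase/HRP/Amplex Red detect glutamate formed by hKGA from L-glutamine (1 mM solution added). Buffer 45 mM KH2PO4 pH 8.2, 0.02% Tween-20; reads at t0 and 30 min RT.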

Experiment [9] can be described thus: qHTS of Trypanosoma Brucei Inhibitors: LOPAC Validation (AID 624147). Note: 0% is about no effect. In outline: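 Readout: single end-point luminescence (Kinase-Glo Plus, 10 min). Reaction conditions were TbPYK/substrate plus 130 uM ADP, 45 min at RT, pH 7.2 TEA buffer. No-enzyme wells served as controls, and data were normalized before concentration-response fitting.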
Experiment [10] is described as follows: qHTS of Nrf2 Activators: LOPAC Validation (AID 624149). Note: 0% is about no effect. In outline: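 Luminescence read-out of ARE-luciferase activation: AREc32_Fluc cells treated with compounds for 24 hr at 37 deg C, then lysed with Steady-Glo for 30 min at room temperature before reading.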
Experiment [11] is described as follows: HTS Assay for Allosteric Antagonists of the Human D2 Dopamine Receptor: Hit Validation in HTRF (AID 624455).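 Note: stable D1 dopamine receptor cell line scored for blocking the D1 response; % is set by controls: 0 for no effect and ±100 for the full control effect.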 The essentials: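 First, antagonism was screened by calcium flux in a force-coupled, inducible Hek293 Trex D2 line challenged with EC80 dopamine. Hits then went into an HTRF assay in cells stably expressing D1, testing inhibition of the D1 response.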
In general terms: In TR-FRET formats the signal depends on donor and acceptor labels being close together.

Experiment [12] addresses Glucagon-like peptide 1 receptor (Homo sapiens) (UniProt P43220). Description: qHTS of GLP-1 Receptor Agonists: LOPAC Validation (AID 624148).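 Note: 0% is about no effect; higher luminescence signal means agonism.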 The essentials:
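HEK293 cells stably co-expressing GLP-1R and a cAMP-responsive luciferase reporter, plated 12 hours before compound, then incubated 4-6 hr at 37 deg C. Luminescence read 12 min after detection reagent.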

A short description of experiment [13]: qHTS assay for small molecule agonists of the antioxidant response element (ARE) signaling pathway (AID 651741; active = well fitted activation curve with a large enough effect in the signal ratio; the % refers to the signal ratio; note: potency is the fitted concentration of half-maximal effect; for activation: % of control where 0% means no effect). In outline:
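CellSensor ARE-bla HepG2 cells (2,000/well) carrying ARE-driven beta-lactamase, exposed 16 h at 37 C. LiveBLAzer B/G FRET substrate added for 2 h at room temperature; fluorescence intensity read.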

Experiment [14] is described as follows: qHTS assay for small molecule activators of the nuclear factor-kappa B (NF-kB) signaling pathway (AID 651749; active = well fitted activation curve with a large enough effect in the signal ratio; the % refers to the signal ratio; note: % of control where 0% means no effect). As to conditions: NF-kB-bla ME-180 cells, beta-lactamase FRET ratio, 16 h; stronger effect = higher value. In outline: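 NF-kB-bla ME-180 cells carrying a beta-lactamase reporter under an NF-kB response element, 2,000 cells/well, exposed to compound for 16 hr at 37C; FRET-based beta-lactamase fluorescence read-out of pathway activation.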

The target in experiment [15] is Tumor necrosis factor (Homo sapiens) (UniProt P01375). In words: qHTS assay to identify small molecules that stimulate Tumor Necrosis Factor-alpha (TNF-alpha) secretion (AID 651757; active = well fitted curve in the direction sought with a large enough effect in the signal ratio; the % refers to the signal ratio; note: 0% is about no effect). The essentials:
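Read-out is HTRF, a TR-FRET sandwich of cryptate- and XL665-labeled anti-TNF-alpha antibodies detecting cytokine secreted by THP-1 cells. Cells had been incubated with test compounds at 37 C for 17 hrs beforehand.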

Experiment [16] in a line: qHTS assay to identify small molecules that stimulate interleukin-8 (IL-8) secretion (AID 651758; active = well fitted activation curve with a large enough effect in the signal ratio; the % refers to the signal ratio; note: 0% is about no effect). The essentials:
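THP-1 cells (2000/well) exposed to compound 16 h at 37 C; secreted IL-8 then detected by HTRF with cryptate- and XL665-labelled anti-IL-8 antibody pair after 1-3 h at room temperature.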

The nature of experiment [17]: qHTS assay for small molecule disruptors of the mitochondrial membrane potential - 1 hr assay (AID 651754; calls by dose curve; note: potency is the fitted concentration of half-maximal effect; nearly all actives have a fitted effect of over 35% in size). The essentials: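 HepG2, 2,000 cells/well, overnight attachment; cpd or DMSO 1 hr, 37C/5% CO2; Mito-MPS dye 30 min, 37C; fluorescence monomer (490/535) and aggregate (540/590).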
Experiment [18] is described as follows: qHTS assay for small molecule disruptors of the mitochondrial membrane potential - 5 hr assay (AID 651755; calls by dose curve; note: potency is the fitted concentration of half-maximal effect; nearly all actives have a fitted effect of over 40% in size). The essentials: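 HepG2 cells (2,000/well), attached overnight, exposed to compound 5 hr at 37C, then Mito-MPS dye 30 min. Fluorescence read for monomers (490/535 nm) and aggregates (540/590 nm).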

Values joined by “and” are separate entries in the source; they are usually repeats but may differ in a detail not shown here. Identical values can stand only once. Records with an inconclusive call do not appear. Active and inactive are the calls of the source. Unless noted, calls come from the whole dose curve; as a rule, active = well fitted curve in the direction sought with a large enough effect; inconclusive = small, poorly fitted or top-dose-only effect, or another doubt; inactive = no such curve, though single readings can be large; an effect the other way counts as inactive or inconclusive.

The values that follow come from PubChem BioAssay (NCATS).

Sequence of Glucagon-like peptide 1 receptor (Homo sapiens) (P43220 whole entry, looked up): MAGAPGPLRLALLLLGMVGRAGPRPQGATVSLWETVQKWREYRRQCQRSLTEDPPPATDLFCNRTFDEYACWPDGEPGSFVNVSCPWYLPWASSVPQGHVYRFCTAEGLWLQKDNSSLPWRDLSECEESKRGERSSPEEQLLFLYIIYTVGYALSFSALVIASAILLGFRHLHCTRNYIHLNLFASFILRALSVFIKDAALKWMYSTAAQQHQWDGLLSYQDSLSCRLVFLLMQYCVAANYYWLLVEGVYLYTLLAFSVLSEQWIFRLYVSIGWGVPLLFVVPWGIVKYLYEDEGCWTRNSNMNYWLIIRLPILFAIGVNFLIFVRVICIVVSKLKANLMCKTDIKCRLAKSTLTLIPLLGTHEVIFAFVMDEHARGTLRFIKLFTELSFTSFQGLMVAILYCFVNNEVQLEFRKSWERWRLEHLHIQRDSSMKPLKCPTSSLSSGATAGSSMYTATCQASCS
Sequence of Glutaminase kidney isoform, mitochondrial (Homo sapiens) (O94925 whole entry, looked up, canonical isoform): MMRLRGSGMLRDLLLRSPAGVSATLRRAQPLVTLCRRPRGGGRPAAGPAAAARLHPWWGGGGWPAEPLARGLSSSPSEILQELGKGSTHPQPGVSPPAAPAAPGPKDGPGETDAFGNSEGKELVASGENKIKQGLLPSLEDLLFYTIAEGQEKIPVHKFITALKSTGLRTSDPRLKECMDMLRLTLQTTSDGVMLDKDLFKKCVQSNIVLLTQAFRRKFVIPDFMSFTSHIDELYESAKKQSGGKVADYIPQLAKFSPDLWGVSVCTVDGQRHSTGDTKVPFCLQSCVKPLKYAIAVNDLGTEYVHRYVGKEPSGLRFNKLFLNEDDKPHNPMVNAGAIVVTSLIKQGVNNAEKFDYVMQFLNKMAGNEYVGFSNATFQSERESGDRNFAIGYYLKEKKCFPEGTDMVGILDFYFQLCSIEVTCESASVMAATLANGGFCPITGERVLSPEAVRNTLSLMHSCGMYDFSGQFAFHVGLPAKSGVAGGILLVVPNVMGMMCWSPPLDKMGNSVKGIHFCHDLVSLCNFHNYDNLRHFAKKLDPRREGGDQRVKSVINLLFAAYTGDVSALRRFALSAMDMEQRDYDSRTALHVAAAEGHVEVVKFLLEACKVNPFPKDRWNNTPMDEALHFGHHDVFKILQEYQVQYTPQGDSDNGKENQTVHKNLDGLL
Sequence of Tumor necrosis factor (Homo sapiens) (P01375 whole entry, looked up): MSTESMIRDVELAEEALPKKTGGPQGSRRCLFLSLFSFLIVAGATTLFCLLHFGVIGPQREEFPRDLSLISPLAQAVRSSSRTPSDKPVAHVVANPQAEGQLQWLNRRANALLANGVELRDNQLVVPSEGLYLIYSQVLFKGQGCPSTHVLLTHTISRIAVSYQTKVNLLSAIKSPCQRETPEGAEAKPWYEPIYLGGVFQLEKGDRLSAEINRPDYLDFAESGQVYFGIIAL

Consider `O=C(O)c1ccc(-c2cc3cccnc3c(-c3ccc4nonc4c3)n2)cc1`, for which the Potency entry in experiment [1], in experiment [3], in [6] and in [7] was “inactive” each time. The outcome in [2] was inactive. Also, in [4], the viability (% of control) turned out to be 111%. Moreover, in experiment [5], the viability, percent of control came out at 91.1%.

In the case of `COc1ncc(-c2ccc3nccc(-c4ccnnc4)c3c2)cc1NS(=O)(=O)c1ccc(F)cc1F`, the Potency was 1.05 µM (active) in [1] and 11.9 µM (active) in experiment [3]. In addition, in experiment [2], the compound was called inactive. Also, in [4], the viability (% of control) was 1.53%. The viability, percent of control in experiment [5] was 4.41%. In addition, in experiment [6], the Potency entry is “inactive”.

With `COc1ccc(Cc2nccc3cc(OC)c(OC)cc23)cc1OC`, the Potency entry in [8] is “inactive”. For the same compound, the result in [9], in [10] and in [11] was inactive.

With `CC(C)(C(=O)NCC(F)(F)C(F)(F)F)C(=O)N[C@@H]1C(=O)Nc2ccccc2-c2ccccc21`, the Potency entry in [1], in experiment [3], in experiment [6] and in [7] was “inactive” each time. Besides, in experiment [2], the outcome was inactive. Further, the viability (% of control) in [4] was found to be 61.9%. In addition, the viability, percent of control in experiment [5] was determined as 73.4%.

On to `CCCCC1C(=O)N(c2ccccc2)N(c2ccccc2)C1=O`, for which the Potency entry in [8] and in experiment [13] was “inactive” each time. In addition, the result in experiment [9], in [12], in experiment [10], in experiment [11], in experiment [15] and in [16] was inactive. Moreover, the activation in experiment [14] is -1.5% (inactive) and -1.29% (inactive).

`O=c1cc(-c2ccc(O)cc2)oc2cc(O)cc(O)c12`: in experiment [8], the Potency entry is “inactive”. Further, the compound was called inactive in experiment [9], in [12], in [10] and in [11]. The Potency in experiment [13] is 24.3 µM (active) and 33.5 µM (active); in experiment [17] it was 2.98 µM (active); in experiment [18], 5.96 µM (active).

As to `CCn1cc(C(=O)O)c(=O)c2ccc(C)nc21`, the Potency result in [8] and in experiment [13] was “inactive” each time. Also, the outcome in experiment [9], in [12] and in [11] was inactive. In addition, the activation in experiment [14] is -0.653% (inactive) and -1.68% (inactive).

Consider `CC(C)[C@H](CO)Nc1nc(Nc2ccc(C(=O)O)c(Cl)c2)c2ncn(C(C)C)c2n1`, for which the Potency result in experiment [1], in experiment [3], in [6] and in [7] was “inactive” throughout. Moreover, the call in [2] was inactive. The viability (% of control) in experiment [4] was 83.7%. For the same compound, in experiment [5], the viability, percent of control worked out at 129%.

In the case of `CC(C)(C)c1cc(C(=O)O)c(NC(=O)Nc2ccc3[nH]ncc3c2)s1`, the Potency result in experiment [1], in experiment [3], in experiment [6] and in [7] was “inactive” throughout. Further, in experiment [2], the compound was classed as inactive. In experiment [4], the viability (% of control) was found to be 99.7%. The viability, percent of control in experiment [5] turned out to be 100%.

For `CC(C)C(=O)Nc1ncc(-c2cc(C(F)F)nn2-c2c(Cl)cccc2Cl)s1`, the Potency entry in experiment [1] and in experiment [7] was “inactive” in each case. Besides, the call in experiment [2] was inactive. For the same compound, the Potency in [3] is 18.8 µM (active); in experiment [6] it was 16.6 µM (active). The viability (% of control) in experiment [4] was found to be 9.91%. The viability, percent of control in experiment [5] is 14.4%.

As to `CC(C)(C)C(=O)Oc1ccc2c(c1)nc(NC(=O)c1cccc([N+](=O)[O-])c1)n2CCCO`, the Potency result in [1], in experiment [6] and in [7] was “inactive” in each case. Moreover, the call in experiment [2] was inactive. Besides, the Potency in [3] was 4.73 µM (active). Besides, the viability (% of control) in experiment [4] amounted to 0.179%. Also, in experiment [5], the viability, percent of control amounted to 16.8%.

Regarding `CC/C(=C(\c1ccccc1)c1ccc(OCCN(C)C)cc1)c1ccccc1`, the Potency result in experiment [8] was “inactive”. The result in experiment [9], in experiment [12], in experiment [10], in [11] and in [15] was inactive.

As to `CC(C)NCC(O)COc1cccc2[nH]ccc12` (configuration not stated), in experiment [8], the Potency entry is “inactive”. Moreover, the compound was called inactive in experiment [9], in [12] and in [11].

With `NC(N)=Nc1nc(CSCC/C(N)=N/S(N)(=O)=O)cs1`, the outcome in experiment [9], in [12], in experiment [10] and in [11] was inactive.

As for `O=C(O)CCc1nc(-c2ccccc2)c(-c2ccccc2)o1`, the Potency entry in experiment [8] is “inactive”. Moreover, the compound was called inactive in [9], in [12] and in [11].

`CN(C)Cc1ccc(-c2nc3cccc4c3n2CCNC4=O)cc1`: the Potency result in experiment [1] was “inactive”. In addition, in [2], the call was inactive. For the same compound, in [3], the Potency is 23.7 µM (active). In addition, in [4], the viability (% of control) turned out to be 17%. For the same compound, in [5], the viability, percent of control was determined as 60.9%.

Consider `O=C(O)c1cc(O)c2c(c1)C(=O)c1cccc(O)c1C2=O`, for which, in experiment [14], the activation was 1% (inactive). The figures for the Potency in experiment [17] and in experiment [18] were 8.41 µM (active) and 5.31 µM (active), respectively.

For `c1ccc2c(-c3cnn4cc(-c5ccc(N6CCNCC6)cc5)cnc34)ccnc2c1`, the Potency in [3] is 18.8 µM (active). The viability (% of control) in [4] worked out at 0.905%. Also, the viability, percent of control in experiment [5] came out at 3.84%.

As to `NC(CO)(CO)CCc1ccc(Sc2cccc(OCc3ccccc3)c2)cc1Cl`, the viability (% of control) in [4] is 0.474%. For the same compound, the viability, percent of control in experiment [5] came to 1.28%. For the same compound, in [6], the Potency result is “inactive”.

In the case of `CC(=O)N(C)C1(c2ccccc2)CCN(CCC[C@]2(c3ccc(Cl)c(Cl)c3)CCCN(C(=O)c3ccccc3)C2)CC1`, the Potency was 23.5 µM (active) in [1] and 11.8 µM (active) in experiment [6]. Besides, the compound was classed as inactive in [2]. The viability (% of control) in experiment [4] worked out at 1.74%. Besides, the viability, percent of control in [5] came out at 1.69%.

Consider `O=C(Nc1ccccc1-c1cn2c(CN3CCNCC3)csc2n1)c1cnc2ccccc2n1`, for which the call in experiment [2] was inactive. Moreover, the Potency entry in experiment [3] and in experiment [6] was “inactive” each time. Moreover, in experiment [4], the viability (% of control) is 2.49%. For the same compound, the viability, percent of control in experiment [5] is 2.43%.
